In general, AC50 refers to the midpoint of the concentration-response curve, whichever way the signal moves.

Records with an inconclusive call do not appear. Calls of active or inactive are those of the source. How the source made its calls: active means hit-call score of the fitted dose curve at least 0.9, where 1 is the maximum; inconclusive means response in the unintended direction; inactive means score below 0.9.

The assay in a line: ACEA_ER_AUC_viability: ACEA Biosciences xCELLigence Real-Time Cell Analysis on Estrogen Receptor Agonism for Viability (AID 2283782).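 Further: hit means loss of impedance signal meaning reduced cell growth or viability.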 In a few lines:
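Continuous-exposure impedance cell analysis uses T-47D cells in charcoal-stripped serum, eight 1:4 dilutions topping at 100 uM final, biological duplicate. Area under the growth curve at 80 h is fitted against DMSO baseline.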
Regarding `ClCc1ccccc1CCl`, the AC50 was 29.6 µM (active).

Consider `ClCCN1CCOCC1`, for which the AC50 was 31.6 µM (active).

As for `CCCCC(CC)COC(=O)Cl` (configuration not stated), the outcome was inactive.

On to `CC(C)(COCC1CO1)COCC1CO1` (configuration not stated), for which the AC50 is 29.9 µM (active).

As to `O=S(=O)(c1ccc(Cl)cc1)c1cc(Cl)c(Cl)cc1Cl`, the AC50 was 69.2 µM (active).

With `Brc1c(Br)c(Br)c(Oc2c(Br)c(Br)c(Br)c(Br)c2Br)c(Br)c1Br`, the call was inactive.

Consider `CCOP(=O)(OCC)OC(=CCl)c1ccc(Cl)cc1Cl`, for which the AC50 was 77.8 µM (active).

In the case of `COc1ccccc1N`, the compound was called inactive.

Consider `O=[N+]([O-])c1cc([As](=O)(O)O)ccc1O`, for which the result was inactive.

For the compound `O=[N+]([O-])c1ccccc1O`, the outcome was inactive.

Take `O=C1C=CC(=O)c2ccccc21`: the AC50 was 22.5 µM (active).

Consider `O=C(O)C1(c2ccc3c(c2)OC[C@H](Cc2ccc(-c4ccccc4)cc2)[C@H]3O)CCCC1`, for which the AC50 is 78.3 µM (active).

Turning to `CCC[CH2][Sn]([CH2]CCC)([CH2]CCC)[CH2]CCC`, the AC50 was 22 µM (active).

As to `Cc1cc(Cl)ccc1O`, the outcome was inactive.

For the compound `COc1nn(C(=O)NS(=O)(=O)c2ccccc2OC(F)(F)F)c(=O)n1C`, the call was inactive.

`Clc1cccc(Cl)c1`: the compound was classed as inactive.

As for `Nc1ncn[nH]1`, the outcome was inactive.

Regarding `CCOc1ccc(N)cc1`, the result was inactive.

Regarding `O=C(CCl)NCO`, the result was inactive.

As to `CC(C)=CC1C(C(=O)OCc2cccc(Oc3ccccc3)c2)C1(C)C` (configuration not stated), the call was inactive.

Consider `Cc1c([N+](=O)[O-])c(C)c([N+](=O)[O-])c(C(C)(C)C)c1[N+](=O)[O-]`, for which the call was inactive.

Consider `C=CC(=O)NC(C)(C)CC(C)=O`, for which the call was inactive.

For the compound `CC(C)(C#N)N=NC(C)(C)C#N`, the compound was classed as inactive.

Take `CC(C)[C@H](C(=O)OC(C#N)c1cccc(Oc2ccccc2)c1)c1ccc(OC(F)F)cc1` (some centres not stated): the AC50 is 38 µM (active).

For `NC(=O)CCl`, the half-maximal activity concentration (AC50) is 39.6 µM (active).

For `O=C/C(Cl)=C(/Cl)C(=O)O`, the AC50 was 73.9 µM (active).

Take `CCC(C)(C#N)N=NC(C)(C#N)CC` (configuration not stated): the compound was classed as inactive.

(Values after PubChem BioAssay (EPA / NIEHS).)
